The record followed here is PubChem BioAssay (EPA / NIEHS).

Inconclusive results are not listed. Calls of active or inactive are those of the source. Rule for the calls: active = hit-call score of the fitted dose curve at least 0.9, where 1 is the maximum; inconclusive = response in the unintended direction; inactive = score below 0.9.

For the experiment, the target named is AR (gene 367) (UniProt P10275). As to the kind of experiment: ACEA_AR_antagonist_80hr: ACEA Biosciences xCELLigence Real-Time Cell Analysis on Androgen Receptor Antagonism for Proliferation (AID 2283787). The procedure: ACEA_AR_antagonist is a cell-based, single-readout assay that uses 22Rv1, a human prostate cancer cell line, with measurements taken at 80 hours after chemical dosing in a 384-well plate, although TO5 and TO6 (mc0.srcf) used a 96-well plate. Differences in plate size can be ignored given data normalization.ACEA_AR_antagonist_80hr is one of two assay component(s) measured or calculated from the ACEA_AR assay. It is designed to make measurements of real-time cell-growth kinetics, a form of growth reporter, as detected with electrical impedance signals by Real-Time Cell Electrode Sensor (RT-CES) technology.Data from the assay component ACEA_AR_antagonist_80hr was analyzed in the positive analysis fitting direction relative to DMSO as the negative control and baseline of activity. Using a type of growth reporter, measures of the cells for loss-of-signal activity can be used to understand the signaling at the pathway-level as they relate to the gene AR. Furthermore, this assay endpoint can be referred to as a primary readout, because this assay has produced multiple assay endpoints where this one serves a signaling function. To generalize the intended target to other relatable targets, this assay endpoint is annotated to the nuclear receptor intended target family, where the subfamily is steroidal.
AR (gene 367), sequence (P10275 whole entry, looked up): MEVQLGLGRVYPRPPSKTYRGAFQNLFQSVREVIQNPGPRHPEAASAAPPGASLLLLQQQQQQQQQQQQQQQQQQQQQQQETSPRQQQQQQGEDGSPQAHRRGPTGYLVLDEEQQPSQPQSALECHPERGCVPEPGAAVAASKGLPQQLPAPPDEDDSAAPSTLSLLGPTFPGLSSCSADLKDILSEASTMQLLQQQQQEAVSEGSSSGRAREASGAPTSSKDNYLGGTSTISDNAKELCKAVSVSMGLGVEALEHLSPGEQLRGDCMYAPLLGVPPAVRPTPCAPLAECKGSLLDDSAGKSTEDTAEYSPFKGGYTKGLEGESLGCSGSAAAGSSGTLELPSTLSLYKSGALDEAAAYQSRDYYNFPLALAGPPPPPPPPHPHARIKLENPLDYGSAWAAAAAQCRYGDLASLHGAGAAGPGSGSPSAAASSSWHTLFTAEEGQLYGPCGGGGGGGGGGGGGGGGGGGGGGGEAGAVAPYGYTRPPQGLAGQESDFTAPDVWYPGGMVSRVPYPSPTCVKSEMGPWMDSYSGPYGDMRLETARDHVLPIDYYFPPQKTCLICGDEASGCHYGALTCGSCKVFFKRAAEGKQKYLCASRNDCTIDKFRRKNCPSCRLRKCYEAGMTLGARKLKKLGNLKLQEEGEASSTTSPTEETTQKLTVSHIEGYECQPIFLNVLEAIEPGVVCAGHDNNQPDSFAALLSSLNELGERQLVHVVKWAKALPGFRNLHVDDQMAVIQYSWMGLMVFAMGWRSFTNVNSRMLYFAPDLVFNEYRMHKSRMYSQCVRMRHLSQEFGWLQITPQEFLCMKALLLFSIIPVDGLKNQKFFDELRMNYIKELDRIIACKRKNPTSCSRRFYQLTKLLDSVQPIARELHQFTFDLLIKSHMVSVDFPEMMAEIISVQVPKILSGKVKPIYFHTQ
The xCELLigence system Multi-E-Plate stations were used to measure the time-dependent response to chemicals. Each compound was tested in an eight-point, 1:4 serial dilution series starting at a maximum final concentration of 100 uM. A maximum starting concentration of 0.5% DMSO was present in the 100 uM chemical samples and was diluted along with the test article dilution series. The screen was performed in biological duplicate using two separate, 96-well, E-Plates 96 for each dilution series (n = 2). Positive controls (MG132 and testosterone) and a negative control (assay media) were tested in quadruplicate on each testing plate. […] Reference compounds were tested with 8 concentrations with 1:5 serial dilutions. All screening was carried out by ACEA Biosciences, Inc. (San Diego, CA). 22Rv1 cells purchased from ATCC were maintained in media supplemented with 10% fetal bovine serum (FBS). Before screening, 22Rv1 cells were preconditioned in assay medium. Cells were then detached and seeded in E-Plates 96 in assay medium. After overnight monitoring of growth once every hour, compounds were added to […] cells and remained in the medium until the end of the experiment. Cellular responses were then recorded once every 5 min for the first 5 h, and once every hour for an additional 100 h.
In the case of `COc1cc(/C=C/C(=O)CC(=O)/C=C/c2ccc(O)c(OC)c2)ccc1O`, the AC50 (usually the midpoint of the concentration-response curve, whichever way the signal moves) was 25.9 µM (active). Still for that read-out and setting: then `COCCOC[C@H](CC1(C(=O)NC2CCC(C(=O)O)CC2)CCCC1)C(=O)Oc1ccc2c(c1)CCC2` (stereo partly specified), with 18.2 µM (active). For the compound `CC(=O)Oc1ccccc1C(=O)O`, the call was inactive. In the case of `COCCOCCOC`, the outcome was inactive.

With `CCCCCC(=O)O`, the compound was classed as inactive. Consider `Cc1ccc(C)c(O)c1C`, for which the result was inactive.

As for `Cc1nc(-c2ccc3c(c2)CCN(CCC2CCC(NC(=O)/C=C/c4ccc(F)cc4)CC2)CC3)no1` (stereo unspecified), the AC50 was 23.2 µM (active). For the compound `Cc1cccc(Nc2cc(Cl)nc(SCC(=O)O)n2)c1C`, the compound was called inactive. For `CCCCCCCCCCC`, the compound was called inactive. With `COc1ccc(C)cc1N`, the outcome was inactive. For `Cc1ccc(C)c(C)c1`, the call was inactive. Regarding `Cc1ccc(N(C)C)cc1`, the compound was called inactive.

Take `O=C(O)Cc1ccccc1Nc1c(Cl)cccc1Cl`: the concentration at half-maximal activity (AC50) is 70.9 µM (active). `COc1cc(-c2nc(NC(=O)c3cc4cc(C)cc(C)c4n3CC(=O)O)sc2CCC2CCCCC2)c(OC)cc1Cl`: the AC50 is 11.6 µM (active). On to `Cc1cccc([N+](=O)[O-])c1C`, for which the call was inactive. For `CN[C@H]1CC[C@@H](c2ccc(Cl)c(Cl)c2)c2ccc(S(N)(=O)=O)cc21`, the concentration at half-maximal activity (AC50) is 13.1 µM (active). Take `Cc1cc(NC(=O)C(=O)O)cc(C)c1Oc1ccc(O)c2c1CCC2`: the result was inactive. As to `COc1ccc(S(=O)(=O)N2C(=O)[C@@](c3ccccc3OC)(N3C[C@H](O)C[C@H]3C(=O)N(C)C)c3cc(Cl)ccc32)c(OC)c1`, the AC50 is 24 µM (active). In the case of `CCOc1ccc2c(c1)C(C)=CC(C)(C)N2`, the AC50 is 72.2 µM (active). On to `CNC(=O)[C@H]1O[C@@H](n2cnc3c(NCc4cc(Cl)ccc4OCc4cc(C)no4)ncnc32)[C@H](O)[C@@H]1N`, for which the call was inactive. As to `COc1ccc2c(c1)c(CC(=O)O)c(C)n2C(=O)c1ccc(Cl)cc1`, the AC50 was 34.1 µM (active).
